The values that follow come from the supplement of paper PMC9694430.

The structures appear in SMILES notation. Structures can show the parent of a compound that is named as a salt.

In one experiment the test system is LOC_OS01G10900-cb004. Nature of the experiment: thermal shift delta Tm vs DMSO control; higher = stronger stabilization (binding). Conditions: 12.5 µM; protein concentration 2 µM. The procedure, abridged: (§1)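 Compounds dissolved in DMSO were added to purified rice kinase domain constructs, which had been expressed in E. coli, for differential scanning fluorimetry. Each well held 19.5 μl of 2 μM kinase in 100 mM potassium phosphate pH 7.5, 150 mM NaCl, 10% glycerol and 5 × SYPRO Orange. Fluorescence was followed from 25°C to 95°C at a rate of 0.05°C/s. Shifts in Boltzmann-fitted melting temperature are triplicate means relative to DMSO-only protein.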
Turning to `CCNC(=O)Nc1ccc(-c2nc(N3CCOC[C@@H]3C)c3c(n2)C(C)(C)S(=O)(=O)C3)cc1`, the “thermal shift delta Tm” value worked out at 0.47 °C.

In the case of `CN1CCN(c2ccc(OC(F)(F)F)c(Nc3ncc4c(n3)-c3c(c(C(N)=O)nn3CCO)CC4)c2)CC1`, the “thermal shift delta Tm” value came out at 0.67 °C.

As to `C[C@@H](Oc1cc(-n2cnc3ccc(CN4CCN(C)CC4)cc32)sc1C(N)=O)c1ccccc1C(F)(F)F`, the “thermal shift delta Tm” value came to 3.48 °C.

Regarding `COc1cc(OC)cc(-c2cc3cnc(N)nc3nc2NC(=O)NC(C)(C)C)c1`, the “thermal shift delta Tm” value stood at 0.1 °C.

Consider `COC(=O)c1ccc2c(c1)NC(=O)/C2=C(\Nc1ccc(N(C)C(=O)CN2CCN(C)CC2)cc1)c1ccccc1` [Nintedanib (BIBF 1120)], for which the “thermal shift delta Tm” value was determined as 0.18 °C.

`Cc1[nH]c(/C=C2\C(=O)Nc3ccccc32)c(C)c1CCC(=O)O` [Orantinib (TSU-68, SU6668)]: the “thermal shift delta Tm” value was 0.18 °C.

Regarding `NC1(c2ccc(-c3nc4ccn5c(=O)[nH]nc5c4cc3-c3ccccc3)cc2)CCC1`, the “thermal shift delta Tm” value was determined as 0.16 °C.

As to `N#Cc1ccc2[nH]c(O)c(-c3ccc(CN4CCOCC4)cn3)c2c1`, the “thermal shift delta Tm” value was 0.41 °C.

Turning to `C=C[C@@](C)(/C=C/c1ccc(O)cc1)CCC=C(C)C` [Bakuchiol], the “thermal shift delta Tm” value turned out to be 1.06 °C.

With `Cn1cnc2c(F)c(Nc3ccc(Br)cc3F)c(C(=O)NOCCO)cc21`, the “thermal shift delta Tm” value is 0.02 °C.

In the case of `CC(C)(C)c1nc(-c2ccc(NC(=O)Nc3cccc(C(F)(F)F)c3)c3ccccc23)c2c(N)nccn12` [kira6], the “thermal shift delta Tm” value is 0.45 °C.

Regarding `CC1=C(C(=O)Nc2cc3cn[nH]c3cc2F)C(c2ccc(C(F)(F)F)cc2)CC(=O)N1` (centres undefined), the “thermal shift delta Tm” value is 0.11 °C.

Turning to `Cc1cn(-c2cc(NC(=O)c3ccc(C)c(Nc4nccc(-c5cnccn5)n4)c3)cc(C(F)(F)F)c2)cn1` [Radotinib], the “thermal shift delta Tm” value was determined as 2.41 °C.

As for `COc1ncc(-c2ccc3nccc(-c4ccnnc4)c3c2)cc1NS(=O)(=O)c1ccc(F)cc1F`, the “thermal shift delta Tm” value is 0.23 °C.

With `CNC(=O)c1cc(COc2nnc(Nc3ccc(Cl)cc3)c3ccoc23)ccn1` [Telatinib], the “thermal shift delta Tm” value came to 0.29 °C.

As for `COc1cc2nccc(Oc3ccc(NC(=O)C4(C(=O)Nc5ccc(F)cc5)CC4)cc3)c2cc1OC` [Cabozantinib malate (XL184)], the “thermal shift delta Tm” value was 0.03 °C.

For `C1=N/C2=N/c3ccc(OCCN4CCCC4)c(c3)COC/C=C/COCc3cccc(c3)C(=C1)N2` [Pacritinib (SB1518)], the “thermal shift delta Tm” value was determined as 2.75 °C.

With `N#Cc1cnc(Nc2cc(NC[C@H]3CNCCO3)c(C(F)(F)F)cn2)cn1`, the “thermal shift delta Tm” value came out at 0.47 °C.

Take `COc1cc(N2CCN(C)CC2)ccc1Nc1nccc(-c2cn(C)c3cnccc23)n1`: the “thermal shift delta Tm” value stood at 1.77 °C.

Regarding `CC(C)(C)NS(=O)(=O)c1cncc(-c2cc(F)c3nc(N)nn3c2)c1`, the “thermal shift delta Tm” value turned out to be 0.04 °C.

For `CCNC(=O)C#Cc1ccc2c(C(=Nc3ccc(CN(C)C)cc3)c3ccccc3)c(O)[nH]c2c1`, the “thermal shift delta Tm” value was 0.16 °C.

`O=C1NC(=O)[C@@H](c2cn3c4c(cccc24)CCC3)[C@@H]1c1c[nH]c2ccccc12` [Tivantinib (ARQ 197)]: the “thermal shift delta Tm” value was determined as 0.15 °C.

`O=S(=O)(c1cccc2c(I)cccc12)N1CCCNCC1`: the “thermal shift delta Tm” value came out at 0.56 °C.

Turning to `CCN1CCN(Cc2ccc(C(=O)Nc3ccc(C)c(Oc4ccc5c(c4)CC(=O)N5)c3)cc2C(F)(F)F)CC1`, the “thermal shift delta Tm” value was 2.1 °C.

`C[C@@H](Nc1cc(F)cc(F)c1)c1cc(C(=O)N(C)C)cc2c(=O)cc(N3CCOCC3)oc12`: the “thermal shift delta Tm” value amounted to 0.28 °C.

For `C[C@H](CN(C)C)Oc1nc(Nc2cc3cccc(Cl)c3cn2)cnc1C#N`, the “thermal shift delta Tm” value is 0.44 °C.

Consider `CNC(=O)c1cc(Oc2ccc(NC(=O)Nc3ccc(Cl)c(C(F)(F)F)c3)cc2)ccn1` [Sorafenib], for which the “thermal shift delta Tm” value was found to be 1.53 °C.

On to `COc1ccc(Cl)cc1NC(=O)Nc1cc(C)nc2ccccc12`, for which the “thermal shift delta Tm” value is 0.18 °C.

`O=C(c1cccc(Cl)c1F)N1CCN(Cc2cccc(Nc3nccs3)n2)CC1`: the “thermal shift delta Tm” value was found to be 0.24 °C.

As for `CNC(=O)c1ccc(C)c(-n2c(C)cc(OCc3ccc(F)cc3F)c(Br)c2=O)c1`, the “thermal shift delta Tm” value was determined as 0.26 °C.

As for `CCn1c(-c2nonc2N)nc2c(C#CC(C)(C)O)ncc(OC[C@H]3CCCNC3)c21`, the “thermal shift delta Tm” value was determined as 0.42 °C.

Regarding `CCC[C@H](NC(=O)/C(C#N)=C/c1cccc(Br)n1)c1ccccc1` [Degrasyn (WP1130)], the “thermal shift delta Tm” value stood at 0.28 °C.

Turning to `OC1CCC(Nc2ncc3nc(Nc4c(F)cc(F)cc4F)n([C@H]4CCOC4)c3n2)CC1` (some centres undefined) [Tanzisertib(CC-930)], the “thermal shift delta Tm” value was determined as 0.32 °C.

With `CN(C)C/C=C/C(=O)Nc1cc2c(Nc3ccc(F)c(Cl)c3)ncnc2cc1O[C@H]1CCOC1` [Afatinib (BIBW2992) Dimaleate], the “thermal shift delta Tm” value worked out at 5.05 °C.

With `Cc1cc(O)c(-c2ccc([C@@H](C)CN)cc2)c2c1[nH]c(=O)c1sccc12` [OTS514 hydrochloride], the “thermal shift delta Tm” value stood at 1.18 °C.

As to `Cc1ccc(F)c(NC(=O)Nc2ccc(-c3cccc4[nH]nc(N)c34)cc2)c1` [Linifanib (ABT-869)], the “thermal shift delta Tm” value turned out to be 1.34 °C.

Take `COc1cc(N2CCC(N(C)C)CC2)ccc1Nc1ncc(Cl)c(Nc2ccccc2P(C)(C)=O)n1`: the “thermal shift delta Tm” value was determined as 0.79 °C.

In another experiment the test system is LOC_OS01G13800-cb001. The description is as above. Particulars: 12.5 µM; protein concentration 2 µM. Put shortly:
as §1
Consider `CCNC(=O)Nc1ccc(-c2nc(N3CCOC[C@@H]3C)c3c(n2)C(C)(C)S(=O)(=O)C3)cc1`, for which the “thermal shift delta Tm” value is 0.09 °C.

In the case of `CN1CCN(c2ccc(OC(F)(F)F)c(Nc3ncc4c(n3)-c3c(c(C(N)=O)nn3CCO)CC4)c2)CC1`, the “thermal shift delta Tm” value is -0.54 °C.

Regarding `C[C@@H](Oc1cc(-n2cnc3ccc(CN4CCN(C)CC4)cc32)sc1C(N)=O)c1ccccc1C(F)(F)F`, the “thermal shift delta Tm” value was found to be 0.56 °C.

Regarding `COc1cc(OC)cc(-c2cc3cnc(N)nc3nc2NC(=O)NC(C)(C)C)c1`, the “thermal shift delta Tm” value stood at 0.07 °C.

As to `COC(=O)c1ccc2c(c1)NC(=O)/C2=C(\Nc1ccc(N(C)C(=O)CN2CCN(C)CC2)cc1)c1ccccc1` [Nintedanib (BIBF 1120)], the “thermal shift delta Tm” value is -0.11 °C.

Take `Cc1[nH]c(/C=C2\C(=O)Nc3ccccc32)c(C)c1CCC(=O)O` [Orantinib (TSU-68, SU6668)]: the “thermal shift delta Tm” value is 0.08 °C.

On to `NC1(c2ccc(-c3nc4ccn5c(=O)[nH]nc5c4cc3-c3ccccc3)cc2)CCC1`, for which the “thermal shift delta Tm” value was 0.23 °C.

As for `N#Cc1ccc2[nH]c(O)c(-c3ccc(CN4CCOCC4)cn3)c2c1`, the “thermal shift delta Tm” value is -0.53 °C.

As for `C=C[C@@](C)(/C=C/c1ccc(O)cc1)CCC=C(C)C` [Bakuchiol], the “thermal shift delta Tm” value was 0.03 °C.

On to `Cn1cnc2c(F)c(Nc3ccc(Br)cc3F)c(C(=O)NOCCO)cc21`, for which the “thermal shift delta Tm” value was -0.05 °C.

With `CC(C)(C)c1nc(-c2ccc(NC(=O)Nc3cccc(C(F)(F)F)c3)c3ccccc23)c2c(N)nccn12` [kira6], the “thermal shift delta Tm” value was found to be 1.09 °C.

As for `CC1=C(C(=O)Nc2cc3cn[nH]c3cc2F)C(c2ccc(C(F)(F)F)cc2)CC(=O)N1` (centres undefined), the “thermal shift delta Tm” value stood at 0.54 °C.

For `Cc1cn(-c2cc(NC(=O)c3ccc(C)c(Nc4nccc(-c5cnccn5)n4)c3)cc(C(F)(F)F)c2)cn1` [Radotinib], the “thermal shift delta Tm” value turned out to be 0.87 °C.

Regarding `COc1ncc(-c2ccc3nccc(-c4ccnnc4)c3c2)cc1NS(=O)(=O)c1ccc(F)cc1F`, the “thermal shift delta Tm” value amounted to 0.27 °C.

Turning to `CNC(=O)c1cc(COc2nnc(Nc3ccc(Cl)cc3)c3ccoc23)ccn1` [Telatinib], the “thermal shift delta Tm” value came out at 0.36 °C.

`COc1cc2nccc(Oc3ccc(NC(=O)C4(C(=O)Nc5ccc(F)cc5)CC4)cc3)c2cc1OC` [Cabozantinib malate (XL184)]: the “thermal shift delta Tm” value turned out to be 0.12 °C.

For `C1=N/C2=N/c3ccc(OCCN4CCCC4)c(c3)COC/C=C/COCc3cccc(c3)C(=C1)N2` [Pacritinib (SB1518)], the “thermal shift delta Tm” value is -0.21 °C.

`N#Cc1cnc(Nc2cc(NC[C@H]3CNCCO3)c(C(F)(F)F)cn2)cn1`: the “thermal shift delta Tm” value was -0.18 °C.

With `COc1cc(N2CCN(C)CC2)ccc1Nc1nccc(-c2cn(C)c3cnccc23)n1`, the “thermal shift delta Tm” value is 0.56 °C.

On to `CC(C)(C)NS(=O)(=O)c1cncc(-c2cc(F)c3nc(N)nn3c2)c1`, for which the “thermal shift delta Tm” value was determined as 0.1 °C.

For the molecule `CCNC(=O)C#Cc1ccc2c(C(=Nc3ccc(CN(C)C)cc3)c3ccccc3)c(O)[nH]c2c1`, the “thermal shift delta Tm” value was -0.3 °C.

With `O=C1NC(=O)[C@@H](c2cn3c4c(cccc24)CCC3)[C@@H]1c1c[nH]c2ccccc12` [Tivantinib (ARQ 197)], the “thermal shift delta Tm” value was determined as 0.17 °C.

Consider `O=S(=O)(c1cccc2c(I)cccc12)N1CCCNCC1`, for which the “thermal shift delta Tm” value was 0.43 °C.

As for `CCN1CCN(Cc2ccc(C(=O)Nc3ccc(C)c(Oc4ccc5c(c4)CC(=O)N5)c3)cc2C(F)(F)F)CC1`, the “thermal shift delta Tm” value was found to be 0.59 °C.

Regarding `C[C@@H](Nc1cc(F)cc(F)c1)c1cc(C(=O)N(C)C)cc2c(=O)cc(N3CCOCC3)oc12`, the “thermal shift delta Tm” value worked out at 0.04 °C.

Consider `C[C@H](CN(C)C)Oc1nc(Nc2cc3cccc(Cl)c3cn2)cnc1C#N`, for which the “thermal shift delta Tm” value turned out to be 0.1 °C.

Regarding `CNC(=O)c1cc(Oc2ccc(NC(=O)Nc3ccc(Cl)c(C(F)(F)F)c3)cc2)ccn1` [Sorafenib], the “thermal shift delta Tm” value was found to be 1.59 °C.

Consider `COc1ccc(Cl)cc1NC(=O)Nc1cc(C)nc2ccccc12`, for which the “thermal shift delta Tm” value worked out at 0.68 °C.

For `O=C(c1cccc(Cl)c1F)N1CCN(Cc2cccc(Nc3nccs3)n2)CC1`, the “thermal shift delta Tm” value was -0.45 °C.

For the molecule `CNC(=O)c1ccc(C)c(-n2c(C)cc(OCc3ccc(F)cc3F)c(Br)c2=O)c1`, the “thermal shift delta Tm” value is 0.31 °C.

For the molecule `CCn1c(-c2nonc2N)nc2c(C#CC(C)(C)O)ncc(OC[C@H]3CCCNC3)c21`, the “thermal shift delta Tm” value amounted to 0.37 °C.

For `CCC[C@H](NC(=O)/C(C#N)=C/c1cccc(Br)n1)c1ccccc1` [Degrasyn (WP1130)], the “thermal shift delta Tm” value stood at 0.06 °C.

Take `OC1CCC(Nc2ncc3nc(Nc4c(F)cc(F)cc4F)n([C@H]4CCOC4)c3n2)CC1` (some centres undefined) [Tanzisertib(CC-930)]: the “thermal shift delta Tm” value amounted to 0.7 °C.

In the case of `CN(C)C/C=C/C(=O)Nc1cc2c(Nc3ccc(F)c(Cl)c3)ncnc2cc1O[C@H]1CCOC1` [Afatinib (BIBW2992) Dimaleate], the “thermal shift delta Tm” value amounted to 0.72 °C.

On to `Cc1cc(O)c(-c2ccc([C@@H](C)CN)cc2)c2c1[nH]c(=O)c1sccc12` [OTS514 hydrochloride], for which the “thermal shift delta Tm” value came out at 0.58 °C.

On to `Cc1ccc(F)c(NC(=O)Nc2ccc(-c3cccc4[nH]nc(N)c34)cc2)c1` [Linifanib (ABT-869)], for which the “thermal shift delta Tm” value was found to be 0.36 °C.

For the molecule `COc1cc(N2CCC(N(C)C)CC2)ccc1Nc1ncc(Cl)c(Nc2ccccc2P(C)(C)=O)n1`, the “thermal shift delta Tm” value is -0.94 °C.
